Assay [1] has as its system Zika virus NS2B-NS3 protease (unlinked complex). Put plainly: Primary screen GU Rhodamine qHTS for Zika virus inhibitors: Unlinked NS2B-NS3 protease assay (AID 1347159). Further: on the % scale 0 is the no-effect control and ±100 the full control effect; nearly all actives have a fitted effect of over 60% in size. An outline of the steps:
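In dose–response format, inhibition of unlinked protease (25 nM) was measured with 1.5 microM bis-peptide Rhodamine110 substrate. Aprotinin served as the intraplate control.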
In general terms: Quantitative high-throughput screening tests each substance at several concentrations.

For assay [2], the system named is Zika virus NS2B-NS3 protease (linked construct). Put plainly: Primary screen NINDS Rhodamine qHTS for Zika virus inhibitors (AID 1347160). Further: nearly all actives have a fitted effect of over 55% in size. The essentials: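 Each compound, titrated, sat 15 min with 25 nM linked protease before 1.5 microM Rhodamine110 substrate went in. Fluorescence gain over the next 15 min, in pH 8.0 Tris with Tween 20, gave Hill-fitted curves.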

For assay [3], the target named is Calcium and integrin-binding protein 1 (Homo sapiens) (UniProt Q99828). The assay is described as follows: Primary qHTS for Identification of Calcium Integrin Binding Protein 1 (CIB1) Competitor (AID 1508620).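 Further: GST tagged CIB1 binding a fluorescein labelled alphaIIb integrin peptide tracer; top concentration of the series differs between compounds; on the % scale 0 is the no-effect control and ±100 the full control effect.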 An outline of the steps:
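CIB1-GST (1 uM final) and compound incubated 15 min at room temperature before adding FITC-alphaIIb peptide tracer (100 nM final). Competition for binding read by fluorescence polarization (ex 480, em 540) after another 15 min at room temperature.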

Assay [4] has as its target Glutathione peroxidase 1 (Homo sapiens) (UniProt P07203). Put plainly: Primary qHTS Assay for Inhibitors of Recombinant Selenoprotein Glutathione Peroxidase 1 (GPX1) (AID 1845191). Further: nearly all actives have a fitted effect of over 65% in size. An outline of the steps:
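NADPH consumption tracked by fluorescence at 340/450 nm between t=0 and t=15 min, room temperature. Final mix: 10 nM GPX1, 100 nM glutathione reductase, 1 mM GSH, 0.5 mM NADPH, 0.5 mM cumene hydroperoxide, 0.01% BSA; 30 min compound–enzyme preincubation.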

The target in assay [5] is Phospholipid hydroperoxide glutathione peroxidase GPX4 (Homo sapiens) (UniProt P36969). Put plainly: Primary qHTS Assay for Inhibitors of Recombinant Selenoprotein Glutathione Peroxidase 4 (GPX4) (AID 1845192). Further: nearly all actives have a fitted effect of over 65% in size. The essentials: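 NADPH consumption followed by fluorescence at 340/450 nm, t=0 and after 15 min at room temperature. Reaction started with cumene hydroperoxide (0.5 mM final) after 30 min compound–GPX4 preincubation; final 200 nM GPX4, 100 nM GR, 1 mM GSH, 0.5 mM NADPH.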

Assay [6] addresses Luciferin 4-monooxygenase (Photinus pyralis) (UniProt P08659). Put plainly: Primary firefly luciferase (FLuc) qHTS assay for identification of artifact compounds. (AID 1845220). Further: nearly all actives have a fitted effect of over 60% in size. The settings on record: outcome: dose series up to 54.1 µM unless noted. An outline of the steps:
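Cell-free, 1536-well qHTS. Buffer pH 7.6 with 0.01% Tween-20 and 0.05% BSA; 10 uM D-luciferin, 10 uM ATP; 10 nM P. pyralis luciferase; luminescence after 5 min.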

Assay [7] can be described thus: Primary fluorescence-based thiol-reactive (MSTI) qHTS assay for identification of artifact compounds. (AID 1845221).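 Further: thiol-reactive compounds lower the probe fluorescence signal; nearly all actives have a fitted effect of over 65% in size.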 An outline of the steps: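 MSTI probe at 4 uM final in 2% DMSO/PBS pH 7.4; compounds, 1 h at room temperature in dark. Fluorescence Ex/Em 525/598 nm, normalised to Acetyl-MSTI and MSTI, fitted to 4-parameter Hill.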
Assay [8] deals with Nanoluciferase (engineered Oplophorus gracilirostris luciferase). The assay is described as follows: Primary Nanoluciferase (NLuc) qHTS assay for identification of artifact compounds. (AID 1845222).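 Further: 0% = DMSO and -100% = no enzyme.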 An outline of the steps:
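Compounds are pinned into diluted (1:55) conditioned medium of NLuc-expressing S16 cells and held 15 min at room temperature protected from light. Nano-Glo substrate follows, and luminescence is read 5 min later.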

The subject of assay [9] is CAOV3. The assay is described as follows: Primary qHTS to identify gynecologic anti-cancer compounds using libraries of approved drugs and bioactive compounds (AID 1345084). Further: nearly all actives have a fitted effect of over 55% in size. Further: potency means the concentration at half of the fitted maximal effect. The settings on record: Gynecologic cancer cell panel viability, ATPlite luminescence, 48 h; series mostly up to 57.5 µM. An outline of the steps: (§1)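 Cells, 1,000 per well, plated 16 h, then exposed 48 h at 37 C to compounds. Viability by ATPlite luminescence after 15 min at room temperature.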

Assay [10] has as its system CASKI. Described as above. The settings on record: Gynecologic cancer cell panel viability, ATPlite luminescence, 48 h; series mostly up to 57.5 µM. An outline of the steps:
as §1
(In ATP-based viability assays light output follows the ATP content of the culture.)

Assay [11] relates to Es-2. Described as above. The note with it: Gynecologic cancer cell panel viability, ATPlite luminescence, 48 h; series mostly up to 57.5 µM. An outline of the steps: as §1
The subject of assay [12] is Hek293T. The description is as above. The settings on record: Gynecologic cancer cell panel viability, ATPlite luminescence, 48 h, control line for the selectivity index; series mostly up to 57.5 µM. An outline of the steps:
as §1

For assay [13], the system named is JEG-3. The description is as above. The note with it: Gynecologic cancer cell panel viability, ATPlite luminescence, 48 h; series mostly up to 57.5 µM. The essentials:
as §1

Assay [14] deals with OV90. Described as above. The note with it: Gynecologic cancer cell panel viability, ATPlite luminescence, 48 h; series mostly up to 57.5 µM. The essentials:
as §1

For assay [15], the system named is PA-1. Described as above. The settings on record: Gynecologic cancer cell panel viability, ATPlite luminescence, 48 h; series mostly up to 57.5 µM. An outline of the steps:
as §1

The subject of assay [16] is Tov-21-G. The description is as above. The settings on record: Gynecologic cancer cell panel viability, ATPlite luminescence, 48 h; series mostly up to 57.5 µM. An outline of the steps: as §1
Assay [17] has as its system Tov112D. The assay is described as above. The settings on record: Gynecologic cancer cell panel viability, ATPlite luminescence, 48 h; series mostly up to 57.5 µM. The essentials:
as §1

For assay [18], the system named is CRL-7250. Put plainly: Cytotoxic Profiling of Annotated Libraries Using Quantitative High-Throughput Screening (AID 1296008). Further: nearly all actives have a fitted effect of over 60% in size. Further: potency means the concentration at half of the fitted maximal effect. On max response: on the % scale 0 is the no-effect control and ±100 the full control effect. The note with it: Five cell lines viability, CellTiter-Glo ATP luminescence, 48-72 h; max response: stronger effect = lower value. An outline of the steps: (§2)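 Cytotoxicity was measured as CellTiter-Glo ATP luminescence, read after 10 min at room temperature. Compound treatment of the cells lasted 48 or 72 hr at 37 degrees Celsius in a qHTS format.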

For assay [19], the system named is NIH3T3. The description is as above. The note with it: Five cell lines viability, CellTiter-Glo ATP luminescence, 48-72 h; max response: stronger effect = lower value. The essentials:
as §2

The test system of assay [20] is C33A. Put plainly: Primary qHTS to identify gynecologic anti-cancer compounds using libraries of approved drugs and bioactive compounds (AID 1345084). Further: nearly all actives have a fitted effect of over 55% in size. Further: potency means the concentration at half of the fitted maximal effect. The settings on record: Gynecologic cancer cell panel viability, ATPlite luminescence, 48 h; series mostly up to 57.5 µM. An outline of the steps:
as §1

Values without a mark were called inactive. Inconclusive results are not listed. Activity calls are given as the source filed them. The call rests on the fitted dose curve; in most records, active means well fitted curve in the direction sought with a large enough effect; inconclusive means small, poorly fitted or top-dose-only effect, or another doubt; inactive means no such curve, though single readings can be large; an effect the other way counts as inactive or inconclusive.

Calcium and integrin-binding protein 1 (Homo sapiens), sequence (Q99828 whole entry, looked up): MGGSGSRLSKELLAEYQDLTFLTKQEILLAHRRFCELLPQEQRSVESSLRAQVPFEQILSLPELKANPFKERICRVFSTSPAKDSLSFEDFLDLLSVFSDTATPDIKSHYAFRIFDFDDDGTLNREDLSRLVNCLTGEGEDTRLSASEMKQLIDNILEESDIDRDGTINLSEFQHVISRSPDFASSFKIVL
Glutathione peroxidase 1 (Homo sapiens), sequence (P07203 whole entry, looked up): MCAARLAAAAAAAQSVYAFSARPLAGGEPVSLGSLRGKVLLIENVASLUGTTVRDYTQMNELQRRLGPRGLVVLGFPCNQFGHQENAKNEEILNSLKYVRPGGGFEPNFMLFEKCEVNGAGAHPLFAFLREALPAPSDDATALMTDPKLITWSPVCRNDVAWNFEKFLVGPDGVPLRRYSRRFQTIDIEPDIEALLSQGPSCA
Phospholipid hydroperoxide glutathione peroxidase GPX4 (Homo sapiens), sequence (P36969 whole entry, looked up): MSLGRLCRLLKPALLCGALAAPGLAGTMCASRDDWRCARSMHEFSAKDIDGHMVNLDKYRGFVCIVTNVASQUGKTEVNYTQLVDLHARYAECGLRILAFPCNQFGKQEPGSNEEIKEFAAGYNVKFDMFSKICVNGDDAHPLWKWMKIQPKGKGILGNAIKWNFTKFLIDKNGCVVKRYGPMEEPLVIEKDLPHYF

Take `CCOC(=O)c1ccc(-c2ccc(OC(=O)N(C)Cc3cccc(-c4ccncc4)c3)cc2)cc1`: the Potency entry in assay [1], in assay [2], in assay [3], in assay [4], in [5] and in assay [7] was “inactive” each time. Besides, the Potency entry in [8], in [9], in assay [10], in assay [11], in assay [12] and in [13] was “inactive” in each case. Further, the Potency result in assay [14], in assay [15], in [16] and in assay [17] was “inactive” each time. For the same compound, the call in assay [6] was inactive.

Take `CC1=CC2/C=C(\C)CCC(O)C(O)/C=C/C(=O)OC23C(=O)NC(CC(C)C)C3C1C` (centres undefined): the Potency entry in assay [1], in assay [2], in assay [3], in assay [4], in [5] and in assay [7] was “inactive” in each case. Further, the Potency entry in [8], in assay [20], in assay [9], in assay [10], in assay [11] and in assay [12] was “inactive” each time. Also, the Potency result in assay [13], in assay [14], in assay [15], in assay [16] and in assay [17] was “inactive” in each case. The max response is -26.9% in assay [18] and -15.3% in assay [19].

For `C[C@]12CC[C@H](O[C@@H]3O[C@H](CO)[C@@H](O)[C@H](O)[C@H]3O)CC1=CC[C@@H]1C2CC[C@]2(C)[C@@H](C3=CC(=O)OC3)CC[C@]12O` (some centres undefined), the Potency entry in assay [1], in assay [2], in assay [3], in [4], in assay [5] and in assay [7] was “inactive” throughout. The Potency entry in assay [8], in assay [13] and in [14] was “inactive” each time. Further, the outcome in assay [6] was “inactive [at 25.7 µM]”. The Potency in assay [18] was 3.43 µM (active); in assay [11], 10 µM (active); in assay [16], 6.31 µM (active); in assay [17], 3.16 µM (active). The max response in [19] is 0.891%.

`O=C1CN=C(c2ccccc2Cl)c2cc(Br)ccc2N1`: the Potency result in [2], in assay [3], in assay [4], in assay [5], in [7] and in [8] was “inactive” throughout. For the same compound, the Potency result in assay [20], in assay [9], in assay [10], in [11], in [12] and in assay [13] was “inactive” each time. For the same compound, the Potency result in assay [14], in assay [15], in assay [16] and in assay [17] was “inactive” throughout. For the same compound, the outcome in [6] and in assay [19] was inactive. In assay [18], the max response is -11.2%.

As for `C/C=C(\C)C(O)C(C)/C=C(C)/C=C/C/C(C)=C/Cc1nc(OC)c(OC)c(O[C@@H]2O[C@@H](C)[C@H](O)[C@@H](O)[C@H]2O)c1C` (some centres undefined), the Potency result in assay [1], in [2], in assay [3], in assay [4], in assay [5] and in [7] was “inactive” each time. Besides, the Potency entry in assay [8], in assay [14] and in assay [17] was “inactive” in each case. The call in assay [6] was inactive. Also, the results for the Potency in assay [18] and in [10] were 0.796 µM (active) and 3.98 µM (active), respectively.

For the compound `CCOC(=O)Nc1ccc(NCc2c(C)cc(C)cc2C)cc1N`, the Potency entry in [1], in assay [2], in [4], in [5], in assay [8] and in assay [20] was “inactive” each time. For the same compound, the Potency result in assay [10], in assay [11], in [12], in assay [13], in assay [14] and in assay [15] was “inactive” in each case. Also, the Potency result in assay [16] and in assay [17] was “inactive” in each case. In addition, the outcome in [6] and in [18] was inactive. Moreover, the max response in assay [19] was 0.149%.
